A selection: hits, their analogues and other compounds. The true share with any hit is near 2.3%.
USP1 inh – Inhibitors of USP1/UAF1: Primary Screen. Ubiquitin carboxyl-terminal hydrolase 1 (Homo sapiens), O94782. recombinant USP1/UAF1, Ub-Rhodamine cleavage fluorescence. Potency, µM (doses to about 57.1 µM), for inactives: at the top dose activity change, negative = inhibition, actives largely listed as inhibitors. hit rate 0.23% among 390,000; note: potency is the fitted concentration of half-maximal effect; nearly all actives have a fitted effect of over 60% in size
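In this screen, compounds sit with the deubiquitinase complex (1nM) for 15 min at room temperature before Ub-Rho is added at 150nM final. Fluorescence rise is then followed for 6 reads every 60 seconds.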
FBPA coupling cs – qHTS Assay for Inhibitors of Fructose-1,6-bisphosphate Aldolase from Giardia Lamblia: Coupling assay counterscreen; activity change, negative = inhibition, % at 58.2 µM, hits read low; hit rate 0.67% among 290,000; coupling enzyme system counterscreen, AmpLite Red fluorescence; AID 2472, 2010; in the data active = activity change below about -30%
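First, compound is pin-transferred into glyceraldehyde-3-phosphate coupling-enzyme reagent at 57.5 uM final and held 10 min at RT. Next, substrate, coupling system and AmpLite Red are added. After 20 min RT, fluorescence (525/598 nm) is read.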
Tau fibril FP – qHTS for Inhibitors of Tau Fibril Formation, Fluorescence Polarization; Potency, µM (top dose mostly 57.7 µM), inactives show top-dose activity, negative = inhibition, hits mostly inhibitors; Microtubule-associated protein tau (Homo sapiens), P10636; AID 1468, 2008; K18 P301L tau heparin fibrillization, Alexa594 FP, 6 h; hit rate 0.39% among 280,000; note: potency is the fitted concentration of half-maximal effect; nearly all actives have a fitted effect of over 55% in size
Target sequence (P10636 561-689 P618L limits assumed): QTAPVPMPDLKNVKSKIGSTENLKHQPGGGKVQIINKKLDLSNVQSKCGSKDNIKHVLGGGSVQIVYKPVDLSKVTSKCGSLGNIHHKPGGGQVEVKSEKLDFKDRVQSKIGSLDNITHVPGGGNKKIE
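FP of Alexa 594-tau after heparin (20 uM) induction. Substrate: human K18 P301L, 15 uM unlabeled, 0.24 uM labeled. Buffer 100 mM sodium acetate pH 7. 6 hr, 37 C.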
Tau fluor cs – Counterscreen qHTS for Inhibitors of Tau Fibril Formation, Fluorescence Polarization | tau K18 P301L Alexa594 fluorescence, heparin fibrillization | Potency, µM (highest dose often 57.7 µM), without a hit: top-dose activity change, negative = decrease | hit rate 0.93% among 280,000; note: potency is the fitted concentration of half-maximal effect; nearly all actives have a fitted effect of over 55% in size
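Human tau K18 P301L (15 uM unlabeled, 0.24 uM Alexa 594-labeled) in 100 mM sodium acetate pH 7 with 20 uM heparin, 6 hr at 37 C. ThT 30 uM added, 1 hr ambient; Alexa 594 FP and total fluorescence read at 555/632 nm.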
Tau ThT inhib – qHTS for Inhibitors of Tau Fibril Formation, Thioflavin T Binding; Microtubule-associated protein tau (Homo sapiens), P10636; hit rate 2.1% among 270,000; recombinant tau K18 P301L, heparin-induced fibrillization, ThT fluorescence; AID 1460, 2008; Potency, µM (highest dose often 57.4 µM), for the others: top-dose activity, negative = inhibition, usual class: inhibitors; note: potency is the fitted concentration of half-maximal effect; nearly all actives have a fitted effect of over 55% in size
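Fibril formation assay: tau K18 P301L at 15 uM with trace Alexa 594 label, heparin inducer 20 uM, pH 7 sodium acetate buffer, 37 C for 6 hr; endpoint ThT signal.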
Starred values were filed as active, the others as inactive; ? = inconclusive; · = no result given; [ ] = remark or other dose. Unless noted, calls come from the whole dose curve; as a rule, active = well fitted curve in the direction sought with a large enough effect; inconclusive = small, poorly fitted or top-dose-only effect, or another doubt; inactive = no such curve, though single readings can be large; an effect the other way counts as inactive or inconclusive. % is set by controls: 0 for no effect and ±100 for the full control effect.

SMILES	USP1 inh	FBPA coupling cs	Tau fibril FP	Tau fluor cs	Tau ThT inhib
O=C1C=C(Nc2ccc(F)cc2)c2ccccc2C1=O	25.1µM*	·	·	·	·
Nc1ccc(C2=Nc3cccc4cccc(c34)N2)cc1	-26.2%	1.4	7.2%	2.0%	0.4%
COc1ccc(-c2ccc3c(N)c(C(=O)NCc4ccc(C)cc4)sc3n2)cc1	-1.8%	·	-5.1%	?	-8.1%
CCOC(=O)c1ccc(CN(Cc2ccc(F)cc2)S(=O)(=O)c2ccc(F)c(C(=O)Nc3cc(Cl)ccc3OC)c2)cc1	?	·	-5.4%	-3.3%	8.7%
Cc1ccc(C)c(N2CCN(S(=O)(=O)c3ccc4[nH]c5c(c4c3)CCCCC5)CC2)c1	-12.7%	·	0.5%	?	-0.9%
COc1ccc(C(=O)NCC(c2cccnc2)N2CCc3ccccc3C2)cc1OC (configuration not stated)	-4.7%	·	-11.0%	-29.7%	?
CC(=O)OC[C@@H]1O[C@H](CCO/N=C(\C)CCN2CCCCc3nc(C)c(C)cc32)C=C[C@@H]1OC(C)=O	·	0.8	2.9%[11.6 µM]	-22.3%[11.6 µM]	-16.2%[11.5 µM]
COc1ccc2oc(=O)c(-c3csc(Nc4cccc(O)c4)n3)cc2c1	?	-0.8	-3.9%	6.31µM*[quencher]	12.6µM*
O=C(CSc1nc2ncccc2o1)Nc1ccc(Cl)cc1F	-10.7%	·	-1.3%	-6.0%	-12.5%
COc1ccc2nc(-c3ccccc3)[nH]c(=O)c2c1	-4.5%	·	·	·	·
O=C1c2ccccc2C(=O)c2c(O)c(O)cc(O)c21	-34.3%	-11.8	?	14.1µM*[quencher]	5.01µM*
COc1ccc(-c2nc(C#N)c(NCc3ccc(C)cc3)o2)cc1OC	-26.6%	-0.8	9.7%	?	0.3%
Cn1c(N/N=C/c2ccccc2)nc2sc3c(c2c1=O)CCC3	-14.4%	-3.7	5.8%	17.8µM*[quencher]	?
COc1ccc(OC)c(CCNC(=O)Cn2sc3nc(C)cc(C)c3c2=O)c1	·	3.4	?	-29.4%	11.2µM*
CCCN1C(=O)/C(=C\C=C2/Sc3ccccc3N2CCO)SC1=S	-25.3%	-1.2	-8.2%	18.1%	?
CC1(C)Nc2ccc(O)cc2-c2c1ssc2=S	-25.2%	-20.1	?	?	11.2µM*
CC(=O)c1sc(Nc2nc3cc4c(cc3s2)OCO4)nc1C	-6.0%	2.4	-0.3%	?	3.16µM*
CN1CCN(S(=O)(=O)c2ccc(NC(=O)c3ccccc3Cl)cc2)CC1	-9.9%	1.8	·	·	·
Cc1cc(N2CCCCC2)nc2ccc(NC(=O)/C=C/c3ccccc3Cl)cc12	-19.4%	·	9.8%	10µM*[quencher]	4.47µM*
N#C/C(=C\c1ccc(C(=O)O)cc1)c1nc2sc3c(c2c(=O)[nH]1)CCCC3	?	4.2	-7.8%	?	14.1µM*
COc1ccc(CNc2oc(/C=C/c3cccc(OC)c3)nc2C#N)cc1	-15.7%	·	?	6.31µM*[quencher]	?
CCC(=O)N1c2ccccc2CC1C(=O)NCCc1ccc(OC)cc1OC (configuration not stated)	-3.9%	·	?	-3.4%	5.2%
Cc1ccc(CC(=O)Nc2ccc(F)c([N+](=O)[O-])c2)cc1C	-21.9%	-2.8	7.4%	-28.6%	-7.9%
Cc1nn(C(C)C(=O)N2CCN(c3ccc(Cl)cc3)CC2)c(=O)c2cc3occc3n12 (configuration not stated)	-6.6%	·	-3.8%	-9.9%	-4.8%
O=C(Cc1ccccc1)Nc1ccc2c(c1)OC1(CCCC1)O2	-11.7%	·	·	·	·
SMILES	USP1 inh	FBPA coupling cs	Tau fibril FP	Tau fluor cs	Tau ThT inhib
CN(C(=O)c1cnc(N2CCOCC2)c2ccccc12)c1ccccc1F	-4.5%	·	3.5%	-6.1%	-8.4%
CC(=O)Oc1ccc2c(c1OC(C)=O)OCC1(O)Cc3c(cc(OC(C)=O)c(OC(C)=O)c3OC(C)=O)C21 (configuration not stated)	·	-0.9	-12.0%	?	?
Nc1c(Cl)cc2c(c1Br)Cc1ccccc1-2	-26.8%	·	·	·	·
CC(=O)Nc1ccc2c(c1)C(C)(C)C(C)N2C (configuration not stated)	-10.4%	0.1	?	28.2µM*[fluorescent]	?
CCOC(=O)c1c(C)[nH]c2c1cc(O)c1ccccc12	-4.1%	-33.2*	-3.2%	?	15.8µM*
O=C1c2ccccc2-c2onc3c(N4CCN(C5CCCCC5)CC4)cc(NCCO)c1c23	15.8µM*	·	-10.6%	?	7.08µM*
COc1cccc(C(=O)Nc2ccc(Cl)c(-c3nc4ccccc4[nH]3)c2)c1	-14.3%	·	25.1µM*	?	?
CCN1C(=O)/C(=C/C=C2/SCCN2C)SC1=S	25.1µM*	-1.7	2.7%	-24.0%	?
COCCCNC1=C(Cl)C(=O)c2ccccc2C1=O	?	-20.9	5.9%	-12.4%	?
O=C(/C=C/c1ccc(Cl)c(Cl)c1)N1CCOCC1	-4.5%	-0.1	·	·	·
O=c1c2ccccc2nc(/C=C/c2ccc3c(c2)OCO3)n1CCCO	-13.4%	3.7	7.0%	-11.0%	-4.7%
COC(=O)c1ccc(NC(=O)CSc2nc(C)cc(C)c2C(=O)Nc2ccccc2)cc1	-3.8%	·	?	-24.8%	9.0%
CCC(=Nc1ccc(N)cc1)C1=C(O)C(C(=O)OC)C(C)(C)CC1=O (configuration not stated)	?	-48.3*	14.1µM*	?	7.08µM*
CCOc1ccc(N=C(NN)c2ccc3ccccc3n2)cc1	-8.5%	-11.0	-10.9%	?	10µM*
CCOc1cc(CNc2ccc(O)cc2)cc(Br)c1OCc1ccccc1	-19.1%	·	-1.2%	8.91µM*[quencher]	?
COc1cccc(/C=C/c2nc(C#N)c(NCC(C)C)o2)c1	0.4%	-3.7	·	·	·
c1ccc(OCCSc2nnc3sc4ccccc4n23)cc1	1.0%	-39.3*	-5.5%	-17.5%	?
CCCC(=O)Nc1nnc(S(=O)(=O)N(C)c2ccccc2)s1	0.7%	·	-7.5%	?	2.51µM*
COc1cc(/C=C(\C#N)c2nc(-c3cc4ccccc4oc3=O)cs2)ccc1O	4.7%	2.3	4.1%	?	3.55µM*
Cn1c(=O)n2n(c1=O)[C@H]1[C@H](O)[C@H]3O[C@@H]3/C(=N/OCc3ccccc3)[C@@H]1CC2	·	0.1	-10.8%[11.6 µM]	-8.9%[11.6 µM]	-7.2%[11.5 µM]
Cc1ccc(/C(N)=N/OC(=O)CCc2ccccc2)cc1	-9.6%	-1.4	?	?	31.6µM*
COc1ccc(Nc2c([N+](=O)[O-])ccc3c2=NC2(CCCCC2)N=3)cc1	-20.1%	-33.9*	?	?	15.8µM*
CCOC(=O)c1cccc(NC(=O)c2oc3c(c2C)-c2nn(CC)cc2CC3)c1	?	·	5.8%	?	-7.9%
O=C(Nc1ccc(N2CCN(C(=O)c3ccc(Cl)cc3)CC2)cc1)c1ccc([N+](=O)[O-])o1	-10.7%	0.6	4.0%	?	12.6µM*

Source: PubChem BioAssay
